Laboratory results published in the supplement of paper PMC7411054.

Tests used:
Details in all cases: treatment time: 24 h
A549-ACTB-RAB5A [1] = experiment: lowest phenotypically active concentration; higher = less potent
Summary of the method: (§1)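 Two criteria together defined phenotypic activity: deviation and reproducibility. Deviation meant ≥3 of 4 wells beyond the 95th percentile of Euclidean distances in solvent control wells, and reproducibility meant a median replicate Pearson correlation above the 95th percentile of non-replicates. Wells had been treated for 24 h at 0.3, 1, 3 or 9 µM in fifteen gene-edited A549, HepG2 and WPMY1 reporter lines before live imaging.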

A549-GM130-SQSTM1 [2] = experiment: as above
Summary of the method: as §1

A549-TUBA1B-RELA [3] = experiment: as above
Summary of the method: as §1

WPMY1-CANX-COX4 [4] = experiment: as above
Summary of the method: as §1

A549-ACTB-RAB5A [5] = experiment: phenotypically active (imaging signature differs from DMSO and reproducible) at any of 0.3-9 uM (binary (1 = active, 0 = inactive)); higher = active
Summary of the method: as §1

A549-CANX-COX4 = experiment: as above
Summary of the method: as §1

A549-GM130-SQSTM1 [6] = experiment: as above
Summary of the method: as §1

A549-TP53BP1-CLTA = experiment: as above
Summary of the method: as §1

A549-TUBA1B-RELA [7] = experiment: as above
Summary of the method: as §1

HepG2-ACTB-RAB5A = experiment: as above
Summary of the method: as §1

HepG2-CANX-COX4 = experiment: as above
Summary of the method: as §1

HepG2-GM130-SQSTM1 = experiment: as above
Summary of the method: as §1

HepG2-TP53BP1-CLTA = experiment: as above
Summary of the method: as §1

HepG2-TUBA1B-RELA = experiment: as above
Summary of the method: as §1

WPMY1-ACTB-RAB5A [8] = experiment: as above
Summary of the method: as §1

WPMY1-CANX-COX4 [9] = experiment: as above
Summary of the method: as §1

WPMY1-GM130-SQSTM1 = experiment: as above
Summary of the method: as §1

WPMY1-TP53BP1-CLTA = experiment: as above
Summary of the method: as §1

WPMY1-TUBA1B-RELA = experiment: as above
Summary of the method: as §1

WPMY1-ACTB-RAB5A [10] = experiment: lowest phenotypically active concentration; higher = less potent
Summary of the method: as §1

Row | Structure (SMILES) | lowest phenotypically active concentration (A549-ACTB-RAB5A [1]) [µM] | lowest phenotypically active concentration (A549-GM130-SQSTM1 [2]) [µM] | lowest phenotypically active concentration (A549-TUBA1B-RELA [3]) [µM] | lowest phenotypically active concentration (WPMY1-CANX-COX4 [4]) [µM] | phenotypically active (A549-ACTB-RAB5A [5]) | phenotypically active (A549-CANX-COX4) | phenotypically active (A549-GM130-SQSTM1 [6]) | phenotypically active (A549-TP53BP1-CLTA) | phenotypically active (A549-TUBA1B-RELA [7]) | phenotypically active (HepG2-ACTB-RAB5A) | phenotypically active (HepG2-CANX-COX4) | phenotypically active (HepG2-GM130-SQSTM1) | phenotypically active (HepG2-TP53BP1-CLTA) | phenotypically active (HepG2-TUBA1B-RELA) | phenotypically active (WPMY1-ACTB-RAB5A [8]) | phenotypically active (WPMY1-CANX-COX4 [9]) | phenotypically active (WPMY1-GM130-SQSTM1) | phenotypically active (WPMY1-TP53BP1-CLTA) | phenotypically active (WPMY1-TUBA1B-RELA) | lowest phenotypically active concentration (WPMY1-ACTB-RAB5A [10]) [µM]
1 | CN1[C@@H]2CC[C@H]1C[C@@H](OC(c1ccccc1)c1ccccc1)C2 [benztropine] | 9 | 9 | 9 | 9 | 1 (active) | 0 (inactive) | 1 (active) | 1 (active) | 1 (active) | 1 (active) | 1 (active) | 0 (inactive) | 1 (active) | 1 (active) | 0 (inactive) | 1 (active) | 1 (active) | 0 (inactive) | 1 (active) | –
2 | CNCCC(Oc1ccc(C(F)(F)F)cc1)c1ccccc1 (stereo not given) [fluoxetine] | 3 | 9 | 3 | – | 1 (active) | 0 (inactive) | 1 (active) | 1 (active) | 1 (active) | 0 (inactive) | 0 (inactive) | 0 (inactive) | 1 (active) | 1 (active) | 0 (inactive) | 0 (inactive) | 1 (active) | 0 (inactive) | 0 (inactive) | –
3 | O=C(NOCC1CC1)c1ccc(F)c(F)c1Nc1ccc(I)cc1Cl | ≤ 0.3 | 1 | 9 | – | 1 (active) | 0 (inactive) | 1 (active) | 1 (active) | 1 (active) | 1 (active) | 1 (active) | 1 (active) | 1 (active) | 1 (active) | 0 (inactive) | 0 (inactive) | 0 (inactive) | 0 (inactive) | 0 (inactive) | –
4 | COc1cc(C(C)=O)ccc1OCCCN1CCC(c2noc3cc(F)ccc23)CC1 [iloperidone] | 3 | 9 | 3 | – | 1 (active) | 0 (inactive) | 1 (active) | 0 (inactive) | 1 (active) | 0 (inactive) | 0 (inactive) | 0 (inactive) | 0 (inactive) | 0 (inactive) | 0 (inactive) | 0 (inactive) | 0 (inactive) | 0 (inactive) | 0 (inactive) | –
5 | CC/C(=C(\CC)c1ccc(O)c(CN(CC)CC)c1)c1ccc(O)c(CN(CC)CC)c1 | ≤ 0.3 | ≤ 0.3 | ≤ 0.3 | 1 | 1 (active) | 0 (inactive) | 1 (active) | 1 (active) | 1 (active) | 1 (active) | 0 (inactive) | 1 (active) | 1 (active) | 1 (active) | 1 (active) | 1 (active) | 1 (active) | 1 (active) | 1 (active) | 1
6 | CC(=O)O[C@@H]1C[C@H]2C(C)(C)C(=O)C=C[C@]2(C)[C@H]2CC[C@@]3(C)[C@H](c4ccoc4)OC(=O)[C@H]4O[C@]43[C@@]21C [gedunin] | 3 | 9 | 9 | 9 | 1 (active) | 0 (inactive) | 1 (active) | 0 (inactive) | 1 (active) | 0 (inactive) | 1 (active) | 1 (active) | 1 (active) | 1 (active) | 1 (active) | 1 (active) | 1 (active) | 0 (inactive) | 0 (inactive) | 3
7 | CC1=C(/C=C/C(C)=C\C=C\C(C)=C\C(=O)O)C(C)(C)CCC1 [tretinoin] | 3 | 3 | 3 | 1 | 1 (active) | 0 (inactive) | 1 (active) | 0 (inactive) | 1 (active) | 1 (active) | 1 (active) | 1 (active) | 0 (inactive) | 0 (inactive) | 1 (active) | 1 (active) | 1 (active) | 1 (active) | 1 (active) | 1
8 | CC(CN(C)C)CN1c2ccccc2CCc2ccccc21 (stereo not given) [trimipramine] | 9 | 9 | 9 | 9 | 1 (active) | 0 (inactive) | 1 (active) | 0 (inactive) | 1 (active) | 1 (active) | 0 (inactive) | 0 (inactive) | 0 (inactive) | 1 (active) | 1 (active) | 1 (active) | 1 (active) | 0 (inactive) | 0 (inactive) | 9
9 | Cc1c(O)cccc1C(=O)N[C@@H](CSc1ccccc1)[C@H](O)CN1C[C@H]2CCCC[C@H]2C[C@H]1C(=O)NC(C)(C)C [nelfinavir] | 9 | 9 | 9 | 9 | 1 (active) | 0 (inactive) | 1 (active) | 0 (inactive) | 1 (active) | 1 (active) | 1 (active) | 1 (active) | 0 (inactive) | 1 (active) | 1 (active) | 1 (active) | 1 (active) | 0 (inactive) | 1 (active) | 3
10 | CCOC(=O)c1c(CSc2ccccc2)n(C)c2cc(Br)c(O)c(CN(C)C)c12 [arbidol] | 9 | 9 | 9 | – | 1 (active) | 0 (inactive) | 1 (active) | 0 (inactive) | 1 (active) | 1 (active) | 1 (active) | 1 (active) | 1 (active) | 1 (active) | 0 (inactive) | 0 (inactive) | 1 (active) | 0 (inactive) | 0 (inactive) | –
11 | CNCCCN1c2ccccc2CCc2ccccc21 [desipramine] | 9 | 3 | 9 | – | 1 (active) | 0 (inactive) | 1 (active) | 0 (inactive) | 1 (active) | 1 (active) | 0 (inactive) | 0 (inactive) | 0 (inactive) | 1 (active) | 1 (active) | 0 (inactive) | 1 (active) | 0 (inactive) | 1 (active) | 9
